Experimental data: article PMC5540273 (PLoS ONE, 2017)

Key:
[1] = system: AAK1; conditions: concentration: 1 μM, replicates: in singlicate; n = 1
[2] = system: ABL1-nonphosphorylated; conditions: concentration: 1 μM, replicates: in singlicate; n = 1
[3] = system: ABL1-phosphorylated; conditions: concentration: 1 μM, replicates: in singlicate; n = 1
[4] = system: ABL2; conditions: concentration: 1 μM, replicates: in singlicate; n = 1
[5] = system: ACVR1B; conditions: concentration: 1 μM, replicates: in singlicate; n = 1
[6] = system: ACVR1; conditions: concentration: 1 μM, replicates: in singlicate; n = 1
[7] = system: ACVR2A; conditions: concentration: 1 μM, replicates: in singlicate; n = 1
[8] = system: ACVR2B; conditions: concentration: 1 μM, replicates: in singlicate; n = 1
[9] = system: ACVRL1; conditions: concentration: 1 μM, replicates: in singlicate; n = 1
[10] = system: T1, ADCK3; conditions: concentration: 1 μM, replicates: in singlicate; n = 1
T1 construct: gene CABC1

[11] = system: ADCK4; conditions: concentration: 1 μM, replicates: in singlicate; n = 1
[12] = system: AKT1; conditions: concentration: 1 μM, replicates: in singlicate; n = 1
[13] = system: AKT2; conditions: concentration: 1 μM, replicates: in singlicate; n = 1
[14] = system: AKT3; conditions: concentration: 1 μM, replicates: in singlicate; n = 1
[15] = system: ALK; conditions: concentration: 1 μM, replicates: in singlicate; n = 1
[16] = system: T2, p38-alpha
T2 construct: gene MAPK14

[17] = system: T3, YSK4
T3 construct: gene MAP3K19

[18] = system: ZAK
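Wherever %Inh is given: KINOMEscan kinase panel screen.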
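Wherever Kd is given: kd values determined as follow-up on hits from a single-replicate KINOMEscan panel screen.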

SMILES	%Inh [1] [%]	%Inh [2] [%]	%Inh [3] [%]	%Inh [4] [%]	%Inh [5] [%]	%Inh [6] [%]	%Inh [7] [%]	%Inh [8] [%]	%Inh [9] [%]	%Inh [10] [%]	%Inh [11] [%]	%Inh [12] [%]	%Inh [13] [%]	%Inh [14] [%]	%Inh [15] [%]	Kd [16] [nM]	Kd [17] [nM]	Kd [18] [nM]
CC[C@@H]1CO[C@H](C(=O)Nc2ccccc2)CN1c1cc(-c2ccc3c(N)n[nH]c3c2)nc(NC)n1 [GSK2376236]	19	0	0	0	0	0	0	0	0	27	12	0	15	0	0			
CNCc1ccc2nc(NC(=O)c3ccc(C(C)(C)C)cc3)cn2c1	0	13	12	1	0	2	0	0	7	0	13	5	8	17	16	> 10000		
Fc1ccc(-c2nn3cccc(F)c3c2-c2ccncc2)cc1 [GW475620]	13	0	0	2	23	11	0	47	22	12	9	0	14	29	16	140		
O=C(Nc1n[nH]c2cc(-c3ccsc3)ccc12)C1CC1 [SB-732932]	56	47	11	18	21	28	26	45	0	0	0	0	21	9	9		120	
Fc1ccc(-c2nc[nH]c2-c2ccncc2)cc1 [SB-217360]	0	4	33	0	13	0	5	50	0	0	18	4	0	0	10	67		
CCn1c(-c2ccccc2)nc2cnccc21 [SB-733416]	0	0	13	5	0	23	20	15	10	8	0	0	14	0	36			
Cc1ccc(NC(=O)c2ccc(Cl)cc2)cc1-c1ccc(C(=O)Nc2ccncc2)cc1 [GSK1398467]	8	0	0	20	0	7	0	10	0	15	0	0	19	0	18			
Cc1cccc2c(-c3ccncn3)c(-c3ccc(F)cc3)nn12 [GW515532]	0	0	0	2	2	0	19	37	21	40	40	0	8	0	23	1300		
COc1cccc(CNC(=O)NC2CCN(c3ccnc(Nc4ccc(F)cc4)n3)C2)c1 (stereo not shown) [GSK1379723]	6	0	1	8	0	10	0	0	0	10	35	0	12	0	43			> 10000
O=C1NC(=O)C(c2ccc(Cl)cc2)=C1Nc1ccc(O)cc1 [SB-340867]	3	28	0	0	0	11	0	0	0	0	0	1	0	0	0			
Cc1ccc(NC(=O)Nc2ccccc2)cc1-c1ccc(C(=O)Nc2ccncc2)cc1 [GSK1398471]	8	0	0	16	0	0	0	0	0	19	14	1	4	0	21		71	
CN1c2ccc(-c3ccc(C(N)=O)cc3)cc2-c2[nH]ncc2S1(=O)=O	39	36	9	0	3	0	8	16	16	0	3	3	0	0	30			
CC(=O)c1c(C)c2cnc(Nc3ccn(C)n3)nc2n(C2CCCC2)c1=O	0	0	0	0	2	16	0	0	0	0	0	3	23	0	6			
Cn1cncc1-c1cc2c(Nc3ccc(OCc4ccccc4)cc3)ncnc2cn1 [GW281179]	20	0	0	12	0	5	0	18	0	7	24	0	5	0	23			
CS(=O)(=O)Cc1ccc(Nc2nccc(-c3c(-c4cccc(NC(=O)C5CCCCC5)c4)nn4ncccc34)n2)cc1 [GSK350559]	0	8	15	5	0	18	0	0	0	24	0	23	4	0	29			
Cc1ccc(-c2nc(Nc3ccncc3)c3ccccc3n2)s1 [GSK189015]	12	0	0	21	0	34	17	11	29	21	4	55	19	3	26			
COc1ccc(Nc2nccc(N3CCC(NC(=O)C(C)c4ccc(Cl)cc4)C3)n2)cc1 (stereo not shown) [GSK1379735]	14	0	0	18	19	14	0	0	0	22	17	0	9	0	25			
Cn1cnc2c(N)ncnc21 [SKF-97623]	0	21	0	2	0	0	0	0	0	0	17	0	0	0	28			
CCn1c(-c2c(N)noc2C)nc2cnccc21 [SB-737856]	0	0	13	13	0	21	0	0	0	23	24	0	18	0	35			
Nc1ncnc2occ(-c3ccc4c(c3)CCN4C(=O)Cc3cc(F)ccc3F)c12 [GSK2645446]	53	27	3	13	0	0	0	0	0	8	0	0	0	0	0			
Cc1ccccc1Cn1ccn2c(=O)cc(N3CCOCC3)nc12 [GSK2269905]	24	0	0	11	0	25	0	0	0	16	17	0	16	0	28			
COc1ccc(Nc2nccc(-c3ccc(NC(=O)c4cc5cc(F)ccc5[nH]4)cc3)n2)cc1 [GSK1229496]	65	0	0	0	23	0	0	0	0	5	29	0	0	0	17			
CSc1ccc(-c2nc3n(c2-c2ccncc2)CCC3)cc1 [SKF-105561]	0	16	0	12	4	5	0	2	21	0	0	6	0	6	8			
CS(=O)(=O)CCNCc1nc(-c2ccc3ncnc(Nc4ccc5c(cnn5Cc5ccccc5)c4)c3c2)cs1.Cl.Cl [GW569716]	0	68	0	13	0	1	0	0	0	10	54	0	2	0	31			
CCc1ccc(-c2ccc3c(c2)-c2n[nH]cc2S(=O)(=O)N3C)cc1	15	26	0	0	0	0	13	22	0	9	0	3	0	0	0			
Cc1c(Cn2c3ccccc3n3c(=O)cc(N4CCOCC4)nc23)cccc1C(F)(F)F [GSK2306394]	0	0	0	11	0	10	6	0	9	0	0	0	19	0	2			
